# Assay results: PubChem BioAssay AID449762 (Southern Research Specialized Biocontainment Screening …, 2010)
# The campaign covered roughly 330,000 compounds. About 1,900 (0.58%) were called active. Not shown: some 4% with an inconclusive outcome. No stated cut-off is given here; in the data, inconclusive means inhibition above about 70% without an active follow-up result; inactive means below that. Not all results are given here. Entries with a potency or affinity are not part of this list.
# Assay: M. tuberculosis growth inhibition, HTS (AID 449762);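 further: bacterial growth assessed after seven days of incubation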
# Conditions: M. tuberculosis H37Rv growth inhibition, 7H9 media; at 25 µM; hits give high values
row,SMILES,inhibition
1,CN(CC(=O)Nc1ccc(F)cc1)C(=O)COC(=O)c1cc(S(=O)(=O)N(C)C)ccc1N1CCCC1,0.17% (inactive)
2,CCc1ccc2[nH]c(C(=O)Nc3ccc(C)c(F)c3)cc2c1,6.38% (inactive)
3,Cc1cc(C)c2cc(C(=O)Nc3ccc4c(c3)OCO4)[nH]c2c1,-1.94% (inactive)
4,Cc1cccc(NC(=O)C2CCN(S(=O)(=O)c3c(C)noc3C)CC2)c1,8.96% (inactive)
5,c1cc[n+](CCCC[n+]2ccccc2)cc1,-7% (inactive)
6,c1cc[n+](CCC[n+]2ccccc2)cc1,1.9% (inactive)
7,O=C(Nc1ccc(F)cc1)c1cnc(-c2ccccc2)nc1-c1ccccc1,-11.2% (inactive)
8,CCCOc1ccc2[nH]c(C(=O)N/N=C/c3cc(OC)c(OC)c(OC)c3)cc2c1,4.27% (inactive)
9,CCOc1ccc(CCNC(=O)Cc2ccc(NC3=NC4CS(=O)(=O)CC4S3)cc2)cc1 (stereo not given),-10.9% (inactive)
10,COCCn1c(=NC(=O)CSC(C)=O)sc2cc(OC)ccc21,-1.47% (inactive)
11,CS(=O)(=O)c1ccc(C(=O)NC(Cc2ccccc2)c2ccccc2)cc1 (stereo not given),-2.61% (inactive)
12,CS(=O)(=O)c1ccc(C(=O)NCc2ccccc2F)cc1,-1.2% (inactive)
13,Cn1cc(C(=O)N2CCCCC2)c2ccccc21,5.24% (inactive)
14,CCCCC[C@@H]1C=C(C(=O)O)[C@H](c2cccc(C)c2)N1S(=O)(=O)c1ccc(C)cc1,9.09% (inactive)
15,S=C(NCCNC(=S)Nc1ccccc1)Nc1ccccc1,-0.85% (inactive)
16,COc1ccc(C(CNc2nc(-c3cccnc3)nc3ccccc23)N(C)C)cc1 (stereo not given),-3.31% (inactive)
17,COC(=O)C1=C(C)N(C)C(=S)NC1c1c(OC)ccc2ccccc12 (stereo not given),8.17% (inactive)
18,O=C1NCN(c2ccccc2)C12CCN(c1nnnn1-c1ccccc1)CC2,-2.38% (inactive)
19,O=C1NCN(c2ccccc2)C12CCNCC2,-2.9% (inactive)
20,COc1ccc(S(=O)(=O)N(C)CC(=O)NC2CCCC2)cc1OC,-0.73% (inactive)
21,CC(=O)Nc1cccc(NC(=O)C2C3C=CC(C3)C2C(=O)O)c1 (stereo not given),1.17% (inactive)
22,Cc1ccc(-c2ccccc2NC(=O)C2C3C=CC(C3)C2C(=O)O)o1 (stereo not given),3.02% (inactive)
23,CCCCOc1ccc(C(=O)N2CCN(c3ccc(N4CCOCC4)nn3)CC2)cc1,37.3% (inactive)
24,CNC1=C([N+](=O)[O-])CC([N+](=O)[O-])=C(N2CCNCC2)N1C,1.39% (inactive)
25,Cc1nn(Cc2ccccc2)c(Cl)c1C(=O)OCC(=O)NC(=O)NC12CC3CC(CC(C3)C1)C2,3.45% (inactive)
